# mHTT-CaM PPI inh: mHTT-calmodulin interaction abrogation. P42858. AlphaScreen His-mHTT/GST-CaM binding, luminescence. inhibition, % at 15 µM. 3.6% of 190,000 active. AID 1671202;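 further: 0% = both proteins with DMSO and 100% = one protein alone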
# Target sequence (P42858 whole entry, looked up, stated change not applied): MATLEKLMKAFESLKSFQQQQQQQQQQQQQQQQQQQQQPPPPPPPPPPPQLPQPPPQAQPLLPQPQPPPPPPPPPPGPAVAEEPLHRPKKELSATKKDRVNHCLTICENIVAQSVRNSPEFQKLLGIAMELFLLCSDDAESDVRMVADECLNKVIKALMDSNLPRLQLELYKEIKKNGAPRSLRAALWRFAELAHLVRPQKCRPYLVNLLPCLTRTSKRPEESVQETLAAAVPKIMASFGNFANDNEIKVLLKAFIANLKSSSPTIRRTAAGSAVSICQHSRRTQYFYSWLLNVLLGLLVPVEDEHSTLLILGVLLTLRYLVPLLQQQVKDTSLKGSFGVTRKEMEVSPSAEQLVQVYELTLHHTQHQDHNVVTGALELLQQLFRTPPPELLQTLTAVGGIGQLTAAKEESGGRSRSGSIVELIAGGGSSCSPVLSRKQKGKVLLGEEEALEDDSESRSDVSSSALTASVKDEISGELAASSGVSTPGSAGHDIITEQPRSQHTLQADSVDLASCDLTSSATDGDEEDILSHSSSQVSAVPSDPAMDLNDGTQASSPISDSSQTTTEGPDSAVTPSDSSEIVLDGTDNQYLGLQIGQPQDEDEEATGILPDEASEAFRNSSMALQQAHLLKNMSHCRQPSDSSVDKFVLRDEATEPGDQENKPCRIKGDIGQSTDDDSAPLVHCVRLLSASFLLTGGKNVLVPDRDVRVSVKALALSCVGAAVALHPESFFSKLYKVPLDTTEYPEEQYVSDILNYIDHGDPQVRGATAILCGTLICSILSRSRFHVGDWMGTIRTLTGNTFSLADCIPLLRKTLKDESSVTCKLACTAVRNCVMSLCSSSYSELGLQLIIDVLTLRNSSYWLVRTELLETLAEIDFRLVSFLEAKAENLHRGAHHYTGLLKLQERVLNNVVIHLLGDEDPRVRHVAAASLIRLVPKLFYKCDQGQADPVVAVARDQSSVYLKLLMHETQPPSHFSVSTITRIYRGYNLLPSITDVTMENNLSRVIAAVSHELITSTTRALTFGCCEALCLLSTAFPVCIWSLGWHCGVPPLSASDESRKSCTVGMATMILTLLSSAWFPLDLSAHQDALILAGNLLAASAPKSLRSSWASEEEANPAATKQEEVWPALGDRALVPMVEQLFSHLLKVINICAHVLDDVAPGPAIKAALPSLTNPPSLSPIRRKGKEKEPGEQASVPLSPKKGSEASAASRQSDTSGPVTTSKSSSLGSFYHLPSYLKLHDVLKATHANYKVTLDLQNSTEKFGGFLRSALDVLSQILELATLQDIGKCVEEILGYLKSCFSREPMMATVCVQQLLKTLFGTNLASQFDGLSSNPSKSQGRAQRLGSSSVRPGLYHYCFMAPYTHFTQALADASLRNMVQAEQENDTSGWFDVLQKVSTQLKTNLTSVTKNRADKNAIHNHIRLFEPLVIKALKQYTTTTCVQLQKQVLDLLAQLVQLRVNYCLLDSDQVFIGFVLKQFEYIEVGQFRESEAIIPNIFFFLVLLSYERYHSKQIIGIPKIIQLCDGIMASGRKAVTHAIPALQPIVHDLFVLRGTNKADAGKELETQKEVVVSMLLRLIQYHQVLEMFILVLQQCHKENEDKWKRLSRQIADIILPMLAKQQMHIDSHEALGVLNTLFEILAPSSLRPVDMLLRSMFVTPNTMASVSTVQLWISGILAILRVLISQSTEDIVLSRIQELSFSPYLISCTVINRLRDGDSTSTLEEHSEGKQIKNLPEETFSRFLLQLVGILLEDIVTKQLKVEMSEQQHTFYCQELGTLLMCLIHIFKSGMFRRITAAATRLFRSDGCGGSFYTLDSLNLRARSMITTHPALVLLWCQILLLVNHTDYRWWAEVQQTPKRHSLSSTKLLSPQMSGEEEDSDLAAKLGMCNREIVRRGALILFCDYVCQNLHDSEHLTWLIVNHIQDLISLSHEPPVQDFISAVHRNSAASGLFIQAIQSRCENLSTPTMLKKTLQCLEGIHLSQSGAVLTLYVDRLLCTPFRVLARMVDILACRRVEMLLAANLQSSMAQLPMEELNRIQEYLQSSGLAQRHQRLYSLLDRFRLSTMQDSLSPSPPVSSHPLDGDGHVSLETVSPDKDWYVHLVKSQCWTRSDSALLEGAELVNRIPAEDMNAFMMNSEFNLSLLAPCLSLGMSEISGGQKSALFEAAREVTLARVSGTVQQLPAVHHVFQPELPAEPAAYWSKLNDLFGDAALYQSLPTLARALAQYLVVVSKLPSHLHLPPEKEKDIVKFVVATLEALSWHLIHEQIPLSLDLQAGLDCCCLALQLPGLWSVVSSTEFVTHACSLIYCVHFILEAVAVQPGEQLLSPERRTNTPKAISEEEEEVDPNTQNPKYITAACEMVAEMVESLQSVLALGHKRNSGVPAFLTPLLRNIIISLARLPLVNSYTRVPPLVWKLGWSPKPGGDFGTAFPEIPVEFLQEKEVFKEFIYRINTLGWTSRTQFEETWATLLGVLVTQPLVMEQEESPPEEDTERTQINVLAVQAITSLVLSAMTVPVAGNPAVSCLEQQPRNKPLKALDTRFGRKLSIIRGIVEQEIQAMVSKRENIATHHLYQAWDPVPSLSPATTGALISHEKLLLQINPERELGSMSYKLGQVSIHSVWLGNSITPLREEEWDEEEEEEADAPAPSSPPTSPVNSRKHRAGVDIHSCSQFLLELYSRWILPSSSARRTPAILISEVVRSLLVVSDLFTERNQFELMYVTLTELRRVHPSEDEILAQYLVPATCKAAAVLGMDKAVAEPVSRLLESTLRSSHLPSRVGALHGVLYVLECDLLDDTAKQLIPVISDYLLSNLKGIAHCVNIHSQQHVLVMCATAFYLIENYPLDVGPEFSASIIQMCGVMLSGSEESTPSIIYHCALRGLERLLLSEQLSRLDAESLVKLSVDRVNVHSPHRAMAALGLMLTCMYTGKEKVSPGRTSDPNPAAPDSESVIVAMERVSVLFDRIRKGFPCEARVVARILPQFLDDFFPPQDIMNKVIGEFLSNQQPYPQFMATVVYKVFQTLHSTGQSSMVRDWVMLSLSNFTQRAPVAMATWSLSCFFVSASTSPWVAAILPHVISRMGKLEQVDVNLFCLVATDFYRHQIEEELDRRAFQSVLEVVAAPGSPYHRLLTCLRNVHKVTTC
# Pf apPOL block: Pf-apPOL DNA polymerase inhibition; Recombinant Pf-apPOL, molecular beacon fluorescence, 1.5 h; inhibition, % at 10 µM; 0.25% of 210,000 active; AID 1794808
# An asterisk follows results filed as active; . = no result given; ! = not confirmed by another sample. An excerpt weighted towards active compounds, which were near 3.5% of everything screened. No stated cut-off is given here; in the data, active means inhibition above about 50%; inactive means the rest.
SMILES,mHTT-CaM PPI inh,Pf apPOL block
COCC(=O)Nc1c(-c2ccc(Cl)cc2)nc2ccccn12,10,-4
O=C(Nc1ccc(F)cc1F)N1CCC(n2cnc3c(Cl)cccc3c2=O)CC1,-11,3
Cc1ccc2nc(-c3cccc([N+](=O)[O-])c3)[nH]c2c1,12,-3
Cc1ccc(F)cc1S(=O)(=O)N1CCC2(C1)C(=O)Nc1ccccc12 (stereo not given),8,1
CCC(C(=O)Nc1ncc(S(=O)(=O)c2ccc([N+](=O)[O-])cc2)s1)c1ccccc1 (stereo not given),61*,-2
O=C(Nc1cccc(-c2nc3ncccc3o2)c1)c1ccc(Br)cc1,3,6
NC(=O)C1CCN(C(=O)c2cc3c(=O)oc4ccccc4c3s2)CC1,1,0
Cc1cc(C)c(OCC(O)Cn2cnc3cc(C)c(C)cc32)c(C)c1 (stereo not given),85*,2
Cc1cccc(C(=O)N2CCc3cn(C)c4cccc(c34)C2)c1,19,-7
CC(=O)N1CCc2cc(S(=O)(=O)Nc3ccc(C)c(F)c3)ccc21,2,-5
CCOC(=O)c1cc(-c2ccnn2S(=O)(=O)c2cccc(C(F)(F)F)c2)on1,.,82*
CC(C)CC1C(=O)N(Cc2cn(Cc3ccco3)nn2)CCS(=O)(=O)N1Cc1ccc(-c2ccccc2)cc1 (stereo not given),68*,-4
Cc1cc(N2CCN(C)CC2)nc2ccc(NC(=O)/C=C/c3cccnc3)cc12,5,-6
Cc1cc2c(cc1C)NC(CC(=O)Nc1ccc(N3CCOCC3)cc1)C(=O)N2 (stereo not given),57*!,0
COc1ccc(C(C)NC(=O)Cn2c(=O)nc(-c3ccccc3)c3ccccc32)cc1OC (stereo not given),-4,-2
Cc1cc(C)c(S(=O)(=O)N=C2C=CC(=O)C(Br)=C2)c(C)c1,53*,-4
O=C1c2ccccc2C(O)(Cc2ccccc2)N1CCCO (stereo not given),-3,-2
CC(=O)c1sc(=S)n(CCc2ccc(Cl)cc2)c1C,.,-10
CSc1cccc(NC(=O)Cn2ccc3c(=O)[nH]ccc32)c1,1,19
c1cc(CN2CCCC(c3n[nH]c(C4CC4)n3)C2)ccn1 (stereo not given),-5,-2
CC1CN(C(=O)Nc2cccc(Cl)c2)c2ccccc2O1 (stereo not given),-5,-8
CC1CN=C2C=C(N3CCN(C(=O)c4ccccc4Cl)CC3)N=CN21 (stereo not given),0,-3
CCOc1cc(C(Nc2ccccn2)c2ccc3cccnc3c2O)ccc1O (stereo not given),100*,-12
FC(F)(F)Oc1ccc(C2c3ccsc3CCN2Cc2ccc[nH]2)cc1 (stereo not given),.,-12
CC1(C)C(C=C(Cl)Cl)C1C(=O)Nc1ccc(S(N)(=O)=O)cc1 (stereo not given),2,-3
SMILES,mHTT-CaM PPI inh,Pf apPOL block
CCOc1ccc(NC(=O)c2c(NC(=O)CNCCN3CCOCC3)sc3c2CCC3)cc1,81*,0
Cc1ccc(OCCCCn2cnc3ccccc3c2=O)c(Br)c1,-10,-3
COc1cccc(C2CC(c3cccc(Br)c3)Nc3ncnn32)c1OC (stereo not given),68*,-2
O=C1Nc2ccc(Br)cc2/C1=C/c1ccccc1Cl,11,-2
c1ccc2c(Cc3c[nH]c4ccc(-c5ccncc5)cc34)c[nH]c2c1,100*,3
Cc1cc(C(=O)Nc2ccc3c(c2)CN(C(=O)C(C)C)CC3)c(C)o1,-6,-6
CC1CCc2nn(CC(=O)NCCc3ccccc3)cc2C1 (stereo not given),-6,2
O=C(CCc1ccccc1)N1CCn2cnnc2C1,-5,-2
O=C(Nc1c(-c2ccccc2)nc2ccccn12)c1ccc(Cl)c([N+](=O)[O-])c1,67*,-2
COc1ccc(CNS(=O)(=O)c2ccc3[nH]c4c(c3c2)CCCCC4)cc1,97*,-5
COc1ccc([C@H]2C[C@H](O)[C@@H](n3cc(C4CC4)nn3)CN2Cc2cccs2)cc1,94*,2
Cc1ccc(-n2cc(C(=O)N3CCCC3)nn2)cc1C,-9,-2
CSc1ccc(N=Cc2[nH]c3ccc(Br)c(Cl)c3c2O)cc1,31,-6
O=C(Cc1ccccc1)Nc1cccc(NC(=O)Cc2ccccc2)n1,-4,65*
CCc1ccc(S(=O)(=O)N2CCN(Cc3nc4ccccc4[nH]3)CC2)s1,100*,-52
NC(=O)Cn1nc2c3c(cccc3c1=O)-c1ccccc1-2,1,61*!
CC1=C(C(=O)Nc2ccc(Br)c(C)c2)C2(CCC(C)CC2)OC1=O (stereo not given),99*,5
C=CCNCCOc1ccc(Cl)cc1Br,-6,-2
O=C(CSc1nc2ccccc2[nH]1)Nc1cc(C(F)(F)F)ccc1Cl,50*,-4
COc1ccccc1/C=C1\C(=O)Nc2ccc(F)cc21,30,2
O=C(c1cc(C(F)(F)F)cc(C(F)(F)F)c1)c1ccccc1C(=O)N1CCOCC1,.,-2
COc1ccc(OC)c(Nc2nc(CC(=O)NCc3ccc4c(c3)OCO4)cs2)c1,15,-4
COc1cccc(NC(=O)c2ccc(Br)o2)c1,-5,-11
Cc1cc(NS(=O)(=O)c2ccc(NC(=O)C3C(C=C(Cl)Cl)C3(C)C)cc2)nc(C)n1 (stereo not given),62*,0
Nc1c2c3c(c(Cl)ccc3[nH]c1=O)C(=O)c1ccccc1-2,13,0
SMILES,mHTT-CaM PPI inh,Pf apPOL block
CC(C)(C)c1cc(C(c2ccccc2O)N2CCOCC2)cc(C(C)(C)C)c1O (stereo not given),52*,12
COc1ccc(-n2nc3c(c2NC(=O)C2CCCC2)CS(=O)(=O)C3)cc1,4,4
Cc1ccc(CNC(=O)C(C)C2CCN(S(=O)(=O)c3ccc(Cl)s3)CC2)o1 (stereo not given),-2,2
CCOCC(=O)NCCn1ncc2c(=O)n(Cc3cccc([N+](=O)[O-])c3)cnc21,-6,-2
CC(C)C[C@@H](COCc1cccc(Cl)c1)N1CCN(C(=O)c2ccc(C(F)(F)F)cc2)CCC1=O,99*,-4
Cc1ccnc(NC(c2cccc(O)c2)c2ccc3ccc(C)nc3c2O)c1 (stereo not given),93*,-5
CC(=O)Nc1cccc(-c2csc(Nc3ccc(C(=O)O)cc3)n2)c1,9,-10
Cc1cccc(OCC(=O)Nc2nnc(C3CC(=O)N(c4ccccc4)C3)o2)c1C (stereo not given),1,0
O=C(Cc1cccs1)Nc1ccc(S(=O)(=O)N2CCOCC2)cc1,3,-8
C=CCOc1ccccc1CNc1ccc(C)cc1,54*,0
COc1ccc(S(=O)(=O)N2CCCCC2CC(=O)Nc2ccc3c(c2)OCCO3)cc1 (stereo not given),1,-3
COc1ccc(/C=C2\Sc3ccccc3C2=O)cc1Br,13,-7
COc1cc(C2NC(C(=O)O)Cc3[nH]cnc32)cc(Br)c1OCc1ccccn1 (stereo not given),8,3
COc1ccc(C(=O)N2CCCn3nc(-c4ccc(C)cc4)cc3C2)cn1,6,-6
COc1ccccc1/C=C1/C(=O)N(c2cccc(Cl)c2)N=C1C,22,2

# Source: PubChem BioAssay
